Structures can show the parent of a compound that is named as a salt. ± gives the standard deviation of the averaged measurements.
Legend:
[1] = system: Saccharomyces cerevisiae BY4741 SeMeCo community; assay: mean cell size (pixel area) (pixels); higher = larger cells; details: 10 µM; 24 h; SM minimal medium
How it was run: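 The test system was a fluorescent Saccharomyces cerevisiae BY4741 community with four plasmids, each restoring one auxotrophy and carrying a fluorescent marker. Cells were grown for 24 h in SM medium with drug at a final 10 µM in 384-well plates, then fixed with paraformaldehyde and imaged by automated confocal microscopy for Harmony analysis of mean cell pixel area per well. Values represent the average of 3 replicates. Same SeMeCo high-content imaging drug screen: Selleck FDA-approved drugs at 10 µM, 24 h in SM medium, 384-well plates, 3 replicates.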

[2] = system: Saccharomyces cerevisiae BY4741 SeMeCo community; assay: z-score of prototroph abundance vs DMSO median; higher = larger share of this subpopulation than in DMSO controls; details: 10 µM; 24 h; SM minimal medium; subpopulation (auxotrophy): Prototroph
How it was run: (§1)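 Subpopulation abundance was reported as a z-score against the median of vehicle wells. The Saccharomyces cerevisiae BY4741 community, carrying four plasmids that each restored one auxotrophy and encoded a distinct fluorescent protein, was grown 24 h in minimal SM medium in 384-well plates holding library drugs at 10 µM final. Cells were paraformaldehyde-fixed and imaged by automated confocal microscopy, with single-auxotroph fluorescent strains used for thresholds and autofluorescence correction.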

[3] = system: Saccharomyces cerevisiae BY4741 SeMeCo community; assay: z-score of subpopulation abundance vs DMSO median, subpopulation auxotrophic for L; higher = larger share of this subpopulation than in DMSO controls; details: 10 µM; 24 h; SM minimal medium; subpopulation (auxotrophy): L
How it was run: as §1

[4] = system: Saccharomyces cerevisiae BY4741 SeMeCo community; assay: z-score of subpopulation abundance vs DMSO median, subpopulation auxotrophic for U; higher = larger share of this subpopulation than in DMSO controls; details: 10 µM; 24 h; SM minimal medium; subpopulation (auxotrophy): U
How it was run: as §1

[5] = system: Saccharomyces cerevisiae BY4741 SeMeCo community; assay: z-score of subpopulation abundance vs DMSO median, subpopulation auxotrophic for H; higher = larger share of this subpopulation than in DMSO controls; details: 10 µM; 24 h; SM minimal medium; subpopulation (auxotrophy): H
How it was run: as §1

[6] = system: Saccharomyces cerevisiae BY4741 SeMeCo community; assay: z-score of subpopulation abundance vs DMSO median, subpopulation auxotrophic for LU; higher = larger share of this subpopulation than in DMSO controls; details: 10 µM; 24 h; SM minimal medium; subpopulation (auxotrophy): LU
How it was run: as §1

[7] = system: Saccharomyces cerevisiae BY4741 SeMeCo community; assay: z-score of subpopulation abundance vs DMSO median, subpopulation auxotrophic for LM; higher = larger share of this subpopulation than in DMSO controls; details: 10 µM; 24 h; SM minimal medium; subpopulation (auxotrophy): LM
How it was run: as §1

[8] = system: Saccharomyces cerevisiae BY4741 SeMeCo community; assay: z-score of subpopulation abundance vs DMSO median, subpopulation auxotrophic for HM; higher = larger share of this subpopulation than in DMSO controls; details: 10 µM; 24 h; SM minimal medium; subpopulation (auxotrophy): HM
How it was run: as §1

[9] = system: Saccharomyces cerevisiae BY4741 SeMeCo community; assay: z-score of subpopulation abundance vs DMSO median, subpopulation auxotrophic for HU; higher = larger share of this subpopulation than in DMSO controls; details: 10 µM; 24 h; SM minimal medium; subpopulation (auxotrophy): HU
How it was run: as §1

[10] = system: Saccharomyces cerevisiae BY4741 SeMeCo community; assay: z-score of subpopulation abundance vs DMSO median, subpopulation auxotrophic for UM; higher = larger share of this subpopulation than in DMSO controls; details: 10 µM; 24 h; SM minimal medium; subpopulation (auxotrophy): UM
How it was run: as §1

[11] = system: Saccharomyces cerevisiae BY4741 SeMeCo community; assay: z-score of subpopulation abundance vs DMSO median, subpopulation auxotrophic for HL; higher = larger share of this subpopulation than in DMSO controls; details: 10 µM; 24 h; SM minimal medium; subpopulation (auxotrophy): HL
How it was run: as §1

[12] = system: Saccharomyces cerevisiae BY4741 SeMeCo community; assay: z-score of subpopulation abundance vs DMSO median, subpopulation auxotrophic for HLU; higher = larger share of this subpopulation than in DMSO controls; details: 10 µM; 24 h; SM minimal medium; subpopulation (auxotrophy): HLU
How it was run: as §1

[13] = system: Saccharomyces cerevisiae BY4741 SeMeCo community; assay: z-score of subpopulation abundance vs DMSO median, subpopulation auxotrophic for HLM; higher = larger share of this subpopulation than in DMSO controls; details: 10 µM; 24 h; SM minimal medium; subpopulation (auxotrophy): HLM
How it was run: as §1

[14] = system: Saccharomyces cerevisiae BY4741 SeMeCo community; assay: z-score of subpopulation abundance vs DMSO median, subpopulation auxotrophic for HUM; higher = larger share of this subpopulation than in DMSO controls; details: 10 µM; 24 h; SM minimal medium; subpopulation (auxotrophy): HUM
How it was run: as §1

[15] = system: Saccharomyces cerevisiae BY4741 SeMeCo community; assay: z-score of subpopulation abundance vs DMSO median, subpopulation auxotrophic for LUM; higher = larger share of this subpopulation than in DMSO controls; details: 10 µM; 24 h; SM minimal medium; subpopulation (auxotrophy): LUM
How it was run: as §1

[16] = system: Saccharomyces cerevisiae BY4741 SeMeCo community; assay: z-score of subpopulation abundance vs DMSO median, subpopulation auxotrophic for HLUM; higher = larger share of this subpopulation than in DMSO controls; details: 10 µM; 24 h; SM minimal medium; subpopulation (auxotrophy): HLUM
How it was run: as §1

[17] = system: Saccharomyces cerevisiae BY4741 SeMeCo community; assay: z-score of subpopulation abundance vs DMSO median, subpopulation auxotrophic for M; higher = larger share of this subpopulation than in DMSO controls; details: 10 µM; 24 h; SM minimal medium; subpopulation (auxotrophy): M
How it was run: as §1

C#C[C@]1(OC(C)=O)CC[C@H]2[C@@H]3CCC4=C[C@@H](OC(C)=O)CC[C@@H]4[C@H]3CC[C@@]21C [Ethynodiol diacetate]
mean cell size [1]: 12.3 ± 0.37 | z-score of prototroph abundance [2]: 0.6 | z-score of subpopulation abundance [3]: -0.15 | z-score of subpopulation abundance [4]: -1.03 | z-score of subpopulation abundance [5]: -0.43 | z-score of subpopulation abundance [6]: -0.48 | z-score of subpopulation abundance [7]: 0.57 | z-score of subpopulation abundance [8]: -0.18 | z-score of subpopulation abundance [9]: -0.23 | z-score of subpopulation abundance [10]: -0.32 | z-score of subpopulation abundance [11]: 0.67 | z-score of subpopulation abundance [12]: 0.1 | z-score of subpopulation abundance [13]: -0.54 | z-score of subpopulation abundance [14]: -0.26 | z-score of subpopulation abundance [15]: -0.12 | z-score of subpopulation abundance [16]: 0.38

COC(=O)C1=C(C)NC(C)=C(C(=O)OC(C)C)C1c1cccc2nonc12 (stereo unspecified) [Isradipine]
mean cell size [1]: 12.49 ± 0.11 | z-score of prototroph abundance [2]: -0.42 | z-score of subpopulation abundance [17]: -0.1 | z-score of subpopulation abundance [3]: -0.22 | z-score of subpopulation abundance [4]: 0.74 | z-score of subpopulation abundance [7]: -1.09 | z-score of subpopulation abundance [8]: -0.24 | z-score of subpopulation abundance [9]: 0.75 | z-score of subpopulation abundance [11]: -0.52 | z-score of subpopulation abundance [12]: 0.04 | z-score of subpopulation abundance [14]: 0.44

CCCCOc1cc(C(=O)NCCN(CC)CC)c2ccccc2n1 [Dibucaine HCl]
mean cell size [1]: 12.3 ± 0.24 | z-score of prototroph abundance [2]: 0.15 | z-score of subpopulation abundance [17]: -0.03 | z-score of subpopulation abundance [4]: 0.46 | z-score of subpopulation abundance [5]: -0.92 | z-score of subpopulation abundance [7]: 0.03 | z-score of subpopulation abundance [8]: -0.88 | z-score of subpopulation abundance [10]: 0.1 | z-score of subpopulation abundance [11]: -1.25 | z-score of subpopulation abundance [12]: -0.62 | z-score of subpopulation abundance [13]: -0.03 | z-score of subpopulation abundance [14]: 0.03 | z-score of subpopulation abundance [15]: -0.54 | z-score of subpopulation abundance [16]: -0.06

COc1ccc(NS(=O)(=O)c2ccc(N)cc2)nn1 [Sulfamethoxypyridazine]
z-score of prototroph abundance [2]: 0.98 | z-score of subpopulation abundance [17]: -0.66 | z-score of subpopulation abundance [4]: 0.12 | z-score of subpopulation abundance [5]: -0.64 | z-score of subpopulation abundance [7]: -0.89 | z-score of subpopulation abundance [9]: -0.08 | z-score of subpopulation abundance [11]: -1.05 | z-score of subpopulation abundance [12]: -0.41 | z-score of subpopulation abundance [13]: -1.06 | z-score of subpopulation abundance [15]: -0.72 | z-score of subpopulation abundance [16]: -0.55

COc1cccc2c1C(=O)c1c(O)c3c(c(O)c1C2=O)C[C@@](O)(C(C)=O)C[C@@H]3O[C@H]1C[C@H](N)[C@H](O)[C@H](C)O1 [Daunorubicin HCl]
mean cell size [1]: 12.78 ± 0.043 | z-score of prototroph abundance [2]: -0.6 | z-score of subpopulation abundance [3]: -1.28 | z-score of subpopulation abundance [4]: 4.14 | z-score of subpopulation abundance [5]: 0.44 | z-score of subpopulation abundance [6]: 3.27 | z-score of subpopulation abundance [7]: -1.4 | z-score of subpopulation abundance [8]: -3.07 | z-score of subpopulation abundance [9]: 4.21 | z-score of subpopulation abundance [10]: 0.35 | z-score of subpopulation abundance [11]: 0.73 | z-score of subpopulation abundance [12]: 4.11 | z-score of subpopulation abundance [13]: -0.29 | z-score of subpopulation abundance [14]: 1.29 | z-score of subpopulation abundance [15]: 1.18 | z-score of subpopulation abundance [16]: 5.15

CCN1CCN(C(=O)N[C@@H](C(=O)N[C@@H]2C(=O)N3[C@@H]2SC(C)(C)[C@@H]3C(=O)O)c2ccccc2)C(=O)C1=O [Piperacillin Sodium]
mean cell size [1]: 12.6 ± 0.14 | z-score of prototroph abundance [2]: -0.12 | z-score of subpopulation abundance [17]: 0.21 | z-score of subpopulation abundance [5]: -0.01 | z-score of subpopulation abundance [7]: 0.88 | z-score of subpopulation abundance [8]: 1.21 | z-score of subpopulation abundance [9]: -0.25 | z-score of subpopulation abundance [10]: -0.96 | z-score of subpopulation abundance [11]: 0.54 | z-score of subpopulation abundance [12]: 0.68 | z-score of subpopulation abundance [13]: 0.59 | z-score of subpopulation abundance [14]: 0.48 | z-score of subpopulation abundance [15]: 0.86 | z-score of subpopulation abundance [16]: -0.13

CC[C@H](C)C(=O)O[C@H]1C[C@H](O)C=C2C=C[C@H](C)[C@H](CC[C@@H](O)C[C@@H](O)CC(=O)O)[C@H]21 [Pravastatin sodium]
z-score of prototroph abundance [2]: -0.86 | z-score of subpopulation abundance [17]: 0.01 | z-score of subpopulation abundance [3]: 2.2 | z-score of subpopulation abundance [4]: -0.09 | z-score of subpopulation abundance [5]: 0.31 | z-score of subpopulation abundance [7]: 1.93 | z-score of subpopulation abundance [8]: 0.12 | z-score of subpopulation abundance [9]: 0.26 | z-score of subpopulation abundance [10]: 0.47 | z-score of subpopulation abundance [12]: -0.65 | z-score of subpopulation abundance [14]: -0.32 | z-score of subpopulation abundance [15]: 0.57 | z-score of subpopulation abundance [16]: 2.71

Cc1ccccc1C(OCCN(C)C)c1ccccc1 (stereo unspecified) [Orphenadrine Citrate]
mean cell size [1]: 12.2 ± 0.14 | z-score of prototroph abundance [2]: 0.04 | z-score of subpopulation abundance [3]: -0.09 | z-score of subpopulation abundance [4]: 0.9 | z-score of subpopulation abundance [5]: -0.33 | z-score of subpopulation abundance [6]: 0.36 | z-score of subpopulation abundance [7]: -0.43 | z-score of subpopulation abundance [8]: -0.64 | z-score of subpopulation abundance [9]: 0.14 | z-score of subpopulation abundance [10]: 0.14 | z-score of subpopulation abundance [11]: -1.07 | z-score of subpopulation abundance [12]: 0.33 | z-score of subpopulation abundance [13]: -0.97 | z-score of subpopulation abundance [14]: -0.13 | z-score of subpopulation abundance [15]: 0.36 | z-score of subpopulation abundance [16]: -0.1

From the supplement of paper PMC8975748
